Bioassay records (PubChem)
In the library only some 20% were active in any assay of this set; here they are far more common.
Pf growth 96h: Primary qHTS for delayed death inhibitors of the malarial parasite plastid, 96 hour incubation; P. falciparum luciferase reporter growth, 96 h; Potency, µM (top dose mostly 28.7 µM), for the others: at the top dose activity change, negative = inhibition, usual class: inhibitors; hit rate 6.9% among 320,000; note: potency is the fitted concentration of half-maximal effect; % is set by controls: 0 for no effect and ±100 for the full control effect
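P. falciparum expressing integrated firefly luciferase grown in erythrocytes (2% hematocrit, 0.05% parasitemia final) with compounds for 96 hours at 37 C, 5% CO2. Growth inhibition read as loss of luminescence after adding luciferase detection reagent.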
Cycloheximide cs: Cycloheximide Counterscreen for Small Molecule Inhibitors of Shiga Toxin | cell reporter, cycloheximide protein synthesis inhibition counterscreen | max response, % | hit rate 12% among 300,000 | AID 2314, 2010; in the data active = max response mostly above about 13%, no sharp cut-off; inactive = mostly below about 14%; note: read at 38.3 µM for the half of the compounds with a filed dose; 0% is about no effect
Shiga inhibitor: A qHTS for Small Molecule Inhibitors of Shiga Toxin; hit rate 9.2% among 290,000; AID 2315, 2010; inhibition, % at 38.7 µM; Vero cells, Shiga toxin protein synthesis inhibition reporter; in the data active = inhibition mostly above about 28%, no sharp cut-off; inactive = mostly below about 43%; note: 0% is about no effect
Pf growth 48h: Primary qHTS for delayed death inhibitors of the malarial parasite plastid, 48 hour incubation | hit rate 5.9% among 310,000 | Potency, µM (doses to about 28.7 µM), for the others: at the highest dose activity change, negative = inhibition, usual class: inhibitors | P. falciparum luciferase growth in erythrocytes, 48 h | AID 504832, 2011; note: potency is the fitted concentration of half-maximal effect; % is set by controls: 0 for no effect and ±100 for the full control effect
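Cell-based growth assay: transgenic P. falciparum expressing firefly luciferase, cultured in red cells within RPMI 1640 containing 0.5% w/v Albumax, 24 mM bicarbonate and gentamycin. A drop in luciferase activity indicates inhibition.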
HCMV inh: qHTS Assay for inhibitors of the human cytomegalovirus (HCMV); HFF cells, HCMV-luciferase reporter, 72 h; active compounds read low; activity change, negative = inhibition, % at 57.5 µM; hit rate 4.5% among 410,000; in the data active = activity change below about -60%; inconclusive = no clear call, values can overlap the other calls; inactive = above about -39%; note: % is set by controls: 0 for no effect and ±100 for the full control effect
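Two-dose cell screen: HFF monolayers treated with compounds and infected with luciferase-expressing HCMV at 1 PFU/cell, 72 h at 37C, then lysed for luciferase measurement.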
An asterisk follows results filed as active; i = inactive; ? = inconclusive; . = not tested or not shown. Unless noted, calls come from the whole dose curve; as a rule, active = well fitted inhibition curve with a large enough effect; inconclusive = small, poorly fitted or top-dose-only effect, or another doubt; inactive = no such curve, though single readings can be large or run the other way.

SMILES	Pf growth 96h	Cycloheximide cs	Shiga inhibitor	Pf growth 48h	HCMV inh
Cc1nn(C2CCOC(C)(C)C2)c2c1C(c1ccc3c(c1)OCO3)SCC(=O)N2 (stereo not drawn)	9.3µM*	1	-12	?	1
COc1ccccc1-c1c(C)[nH]n2c(=O)c(Cc3ccccc3)c(C)nc12	?	-2	-2	?	-6
CCCc1cc(=O)oc2cc(C)cc(OC(C)C(=O)NCc3cccnc3)c12 (stereo not drawn)	4.7µM*	-6	-8	8.3µM*	14
Cc1cc2oc(=O)cc(C)c2cc1NC(=O)CCC(=O)O	-2%	-2	-3	.	5
Cc1cccc(NC(=O)[C@H](Cc2ccccc2)NC(=O)[C@@H]2Cc3ccccc3CN2)c1	2%	15*	25	-14%	.
CCCCCc1c(-c2ccc(Br)cc2)ncn1CCc1ccccc1OC	.	.	.	.	-104*
O=C(Nc1ccc(NC(=O)c2cccnc2Cl)cc1)c1cccc(Cl)c1	7%	21	40*	15%	-33
CCOc1ccc(OCC)c(Nc2nc3ccc(Cl)cc3n3cnnc23)c1	.	.	.	.	-22
O=C(NC(Cc1c[nH]c2ccccc12)C(=O)O)/C(=C\c1ccccc1)NC(=O)c1ccccc1 (stereo not drawn)	10µM*	-3	13	10%	-12
COc1cccc(CC2(CO)CCCN(Cc3cn[nH]c3-c3cc(C)ccc3C)C2)c1 (stereo not drawn)	133%	-1	1	?	6
O=C(NCc1ccco1)c1ccc(Cn2c(=O)c3ccccc3n(Cc3cccc(Cl)c3)c2=O)cc1	.	-2	-5	.	-34
Cc1ccc(C(C(=O)NC2CCCCC2)N(Cc2cccnc2)C(=O)C2COc3ccccc3O2)o1 (stereo not drawn)	-3%	13	9	5.2µM*	-21
CCn1c(O)c(C=NCc2ccccc2)sc1=S	0%	15	33	0%	-8
C=CCOn1c(=O)c(-c2ccc(OCC)cc2)[n+]([O-])c2ccccc21	0%	9	15	-25%	?
Cc1nn(-c2ccccc2)c2c1C(c1ccncc1)C(C#N)=C(N)O2 (stereo not drawn)	.	7	-8	-15%	68
O=[N+]([O-])c1ccccc1COc1ccc(Cl)c2cccnc12	16%	23*	62*	162%	8
Cc1ccc(OCC(=O)Nc2ccc3oc(=O)ccc3c2)c(C)c1	?	0	-6	0%	-37
O=C(NCCc1ccc(Cl)cc1)c1cccn1-c1nnc(N2CCCC2)s1	.	.	.	.	0
CCOc1ccc(NC(=O)C2CC(=O)N(c3ccc(C(C)C)cc3)C2)cc1 (stereo not drawn)	.	.	.	.	-6
COc1ccc(O)c(C(=O)c2cnn(-c3ccc(Cl)cc3)c2)c1	?	20	40*	?	-26
CCCOC(=O)c1cc(NC(=O)/C=C/c2ccccc2)ccc1O	10µM*	17*	74*	?	-15
COc1cc(-c2nc(CN3CCN(CC(C)C)C(=O)[C@@H]3C)c(C)o2)ccc1F	-29%	0	-19	9.3µM*	?
COc1cccc2c1Oc1ncccc1N(C(=O)Nc1ccc(F)c(Cl)c1)C2	.	.	.	.	-38
Cc1nc2c(-c3ccccc3)c[nH]n2c(=O)c1Cc1ccccc1	60%	62*	121*	105%	-99*
Cc1cc(NC(=O)COC(=O)c2c(Cl)cccc2Cl)no1	-28%	.	.	?	-68*
O=C(O)c1cccc(N/N=C/c2cccnc2)c1	-83%	40*	63*	i	43
CCC(=O)Nc1ccc(NC(=O)c2ccco2)c(OC)c1	?	30*	67*	105%	48
Cc1cc(C)c(-c2cc(NC(=O)CSc3n[nH]c(N)n3)n(-c3ccccc3)n2)cc1C	.	2	-7	5%	-9
Nc1c(C(=O)OCc2ccccc2)c2nc3ccccc3nc2n1Cc1cccs1	15µM*	0	-8	.	-34
COc1ccc(-c2cn3nc(N4CCCC(C(=O)Nc5cc(C)ccc5C)C4)sc3n2)cc1 (stereo not drawn)	.	.	.	.	0
